From PubChem BioAssay (NCATS)
Values joined by “and” are separate entries in the source; they are usually repeats but may differ in a detail not shown here. Equal entries are not always repeated. Records with an inconclusive call do not appear. Values without a mark were called inactive. Active and inactive are the calls of the source. The call rests on the fitted dose curve; in most records, active means well fitted curve in the direction sought with a large enough effect; inconclusive means small, poorly fitted or top-dose-only effect, or another doubt; inactive means no such curve, though single readings can be large; an effect the other way counts as inactive or inconclusive.

Tests used:
[1] = target: Cellular tumor antigen p53 (Homo sapiens) (UniProt P04637); assay: Primary qHTS for small molecule compounds that upregulate eGFP-tagged delta133p53alpha (in N-terminal) cells. (AID 2060322); settings: NCI-H358 eGFP-delta133p53alpha fluorescence, 24 h; activation: stronger effect = higher value; further: nearly all actives have a fitted effect of over 75% in size; further: potency means the concentration at half of the fitted maximal effect;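 on activation: series mostly up to about 56 µM; 0% = DMSO vehicle and 100% = reference activator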
In short: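 NCI-H358 cells pre-induced 24 h with 10 ng/ml doxycycline to express N-terminal eGFP-delta133p53alpha, then dosed 24 h at 37C without doxycycline; fixed, Hoechst-stained, GFP intensity by laser scanning cytometry, normalized to DMSO (0%) and 57.5 uM 5-azacytidine (100%).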

[2] = target: Aldehyde dehydrogenase, mitochondrial (Homo sapiens) (UniProt P05091); assay: qHTS for Inhibitors of the Aldehyde Dehydrogenase Family (ALDH2) Primary screen (AID 2061308);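 further: plate controls were vehicle for no effect and reference inhibitor for full effect; nearly all actives have a fitted effect of over 55% in size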
[3] = target: Retinaldehyde dehydrogenase 3 (Homo sapiens) (UniProt P47895); assay: qHTS for Inhibitors of the Aldehyde Dehydrogenase Family (ALDH1A3) Primary screen (AID 2061315);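 further: plate controls were DMSO vehicle for no effect and reference inhibitor for full effect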
[4] = BET inhibitor-based combinations targeting novel dependencies in MECOM-rearranged (r) AML: SET-2 cell line (AID 2202231); settings: SET-2 AML cells viability, CellTiter-Glo luminescence, 48 h; viability: stronger effect = lower value, concentration not given here; further: nearly all actives have a fitted effect of over 35% in size; further: potency means the concentration at half of the fitted maximal effect;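 on viability: plate controls were DMSO treated cells for no effect and wells without cells for full effect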
In short: (§1)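 Luminescent ATP readout (CellTiter-Glo) after 48 hr drug exposure gives viability. Curves span 11 concentrations and are normalized to DMSO and empty wells. Activity is reported as area under the curve and its Z-transform within each cell line.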

[5] = BET inhibitor-based combinations targeting novel dependencies in MECOM-rearranged (r) AML: OCI-AML3 cell line (AID 2202232); settings: Potency: OCI-AML3 viability; further: nearly all actives have a fitted effect of over 35% in size; further: potency means the concentration at half of the fitted maximal effect;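 on viability (% of control): series mostly up to about 46 µM; plate controls were DMSO vehicle wells for no effect and wells without cells for full effect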
In short: as §1

[6] = BET inhibitor-based combinations targeting novel dependencies in MECOM-rearranged (r) AML: MV-4-11 cell line (AID 2202233); further: nearly all actives have a fitted effect of over 45% in size; further: potency means the concentration at half of the fitted maximal effect;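 on viability, % of control: plate controls were DMSO for no effect and blank wells for full effect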
In short: (§2)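 Luminescent ATP readout (CellTiter-Glo, 15 min at room temperature) after 48 hr drug exposure gave viability. Dose-response curves, normalized to DMSO and empty-well controls, were summarized as area under the curve and its mean-centred Z-score.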

[7] = BET inhibitor-based combinations targeting novel dependencies in MECOM-rearranged (r) AML: HNT-34 cell line (AID 2202234); further: nearly all actives have a fitted effect of over 35% in size; further: potency means the concentration at half of the fitted maximal effect;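 on viability (% of control): plate controls were vehicle wells for no effect and cell-free wells for full effect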
In short: as §2

[8] = BET inhibitor-based combinations targeting novel dependencies in MECOM-rearranged (r) AML: UCSD-AML1 cell line (AID 2202235); further: nearly all actives have a fitted effect of over 40% in size; further: potency means the concentration at half of the fitted maximal effect;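 on viability (% of control): series mostly up to about 46 µM; plate controls were DMSO vehicle wells for no effect and blank wells for full effect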
In short: as §2

[9] = BET inhibitor-based combinations targeting novel dependencies in MECOM-rearranged (r) AML: AML-191 cell line (AID 2202236; further: nearly all actives have a fitted effect of over 35% in size; further: potency means the concentration at half of the fitted maximal effect;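 on viability (% of control): plate controls were vehicle wells for no effect and wells without cells for full effect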)
In short: as §1

[10] = target: Aldehyde dehydrogenase 1A1 (Homo sapiens) (UniProt P00352); assay: qHTS for Inhibitors of the Aldehyde Dehydrogenase Family (ALDH1A1) Confirmatory screens (AID 2061316); further: nearly all actives have a fitted effect of over 65% in size; further: potency means the concentration at half of the fitted maximal effect
[11] = BET inhibitor-based combinations targeting novel dependencies in MECOM-rearranged (r) AML: AML-194 cell line (AID 2202237; further: nearly all actives have a fitted effect of over 40% in size; further: potency means the concentration at half of the fitted maximal effect;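 on viability (% of control): plate controls were vehicle wells for no effect and wells without cells for full effect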)
In short: as §1

Sequence of Cellular tumor antigen p53 (Homo sapiens) (P04637 whole entry, looked up): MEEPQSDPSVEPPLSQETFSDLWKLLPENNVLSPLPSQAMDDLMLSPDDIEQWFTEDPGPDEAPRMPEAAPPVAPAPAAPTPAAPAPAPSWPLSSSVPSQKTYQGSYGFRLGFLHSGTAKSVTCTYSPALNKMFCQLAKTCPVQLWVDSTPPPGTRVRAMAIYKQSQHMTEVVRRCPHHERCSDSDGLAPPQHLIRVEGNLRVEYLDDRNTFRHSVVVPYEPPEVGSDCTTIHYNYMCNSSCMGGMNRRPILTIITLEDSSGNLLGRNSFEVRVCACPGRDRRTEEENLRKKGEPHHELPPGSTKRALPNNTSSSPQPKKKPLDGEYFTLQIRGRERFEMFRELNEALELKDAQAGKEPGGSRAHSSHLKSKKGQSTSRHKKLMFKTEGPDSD

CCCOc1ccc(CCc2nc3cc(-c4c(C)noc4C)ccc3n2CCN2CCOCC2)cc1
activation [1]: -35.8%
Potency [2]: inactive
Potency [3]: inactive
Potency [4]: 20.9 µM (active)
Potency [5]: 16.6 µM (active)
Potency [6]: 18.6 µM (active)
Potency [7]: 14.8 µM (active)

C[C@@H](Cc1cc2c(c(C(N)=O)c1)N(CCCO)CC2)NCCOc1ccccc1OCC(F)(F)F
activation [1]: 13.7%
Potency [2]: inactive
Potency [3]: inactive

Cc1nc(NC(=O)N2CCCC2C(N)=O)sc1-c1ccnc(C(C)(C)C(F)(F)F)c1 (centres undefined)
activation [1]: -0.893%
Potency [2]: inactive
Potency [3]: inactive
Potency [4]: 20.9 µM (active)
Potency [5]: 2.63 µM (active)
Potency [6]: 16.6 µM (active)

C/C=C(\C)C(=O)OC[C@H]1O[C@H](O[C@H]2O[C@H](CO)[C@@H](O)[C@H](O)[C@H]2O[C@@H]2O[C@H](CO)[C@@H](O)[C@H](O)[C@H]2O)[C@H](O[C@@H]2O[C@H](CO)[C@@H](O)[C@H](O)[C@H]2O)[C@@H](O)[C@@H]1O
activation [1]: -3.82%
Potency [2]: inactive
Potency [3]: inactive

CC(=O)Nc1cccc(-n2c(=O)n(C3CC3)c(=O)c3c(Nc4ccc(I)cc4F)n(C)c(=O)c(C)c32)c1
activation [1]: -5.24% and -3.57%
Potency [2]: inactive
Potency [3]: inactive
viability [4]: 89.5%

OC[C@H]1O[C@@H](OC(CCCCc2ccc(O)cc2)CCc2ccc(O)cc2)[C@H](O[C@@H]2OC[C@](O)(CO)[C@H]2O)[C@@H](O)[C@@H]1O (some centres undefined)
activation [1]: -24.4%
Potency [2]: inactive
Potency [3]: inactive

Cn1c(=O)n(-c2ccc(C(C)(C)C#N)cc2)c2c3cc(-c4cnc5ccccc5c4)ccc3ncc21
activation [1]: 13% and 27.3%
Potency [2]: inactive
Potency [3]: inactive
Potency [4]: 0.17 µM (active)
Potency [5]: 0.241 µM (active)
Potency [6]: 0.17 µM (active)
Potency [7]: 0.135 µM (active)
Potency [8]: 42.8 nM (active)
Potency [9]: 42.8 nM (active)

FC(F)(F)c1cc(-c2ncn(/C=C\c3nnco3)n2)cc(C(F)(F)F)c1
activation [1]: 7.67%
Potency [2]: inactive
Potency [3]: inactive

CC(C)(C)c1nc(-c2cccc(NS(=O)(=O)c3c(F)cccc3F)c2F)c(-c2ccnc(N)n2)s1
Potency [1]: 26.9 µM (active)
Potency [2]: inactive
Potency [3]: inactive
viability [4]: 98%

C[C@H](O)[C@H](O)[C@H]1CNc2nc(N)[nH]c(=O)c2N1
activation [1]: 10.3%
Potency [2]: inactive
Potency [3]: inactive
Potency [10]: 12.7 µM (active)

Cc1ccc(NC(=O)Nc2cc(C(F)(F)F)ccc2F)cc1Nc1ccc2c(c1)NC(=O)/C2=C\c1ccc[nH]1
activation [1]: -0.477%
Potency [2]: inactive
Potency [3]: inactive
Potency [4]: 23.5 µM (active)
Potency [5]: 20.9 µM (active)
Potency [6]: 16.6 µM (active)
Potency [7]: 26.3 µM (active)
Potency [8]: inactive
Potency [9]: 20900 nM (active)

CN[C@@H](C)[C@H]1[C@H](O)C[C@@]2(C)[C@@H]3CC[C@H]4C(C)(C)[C@@H](NC)CC[C@@]45C[C@@]35CC[C@]12C
activation [1]: -17.2% and -1.67%
activity change, negative = inhibition [2]: 0.631% [at 11.2 µM]
activity change, negative = inhibition [3]: 0.124% [at 11.2 µM]
viability [4]: 106%
viability (% of control) [5]: 106% [at 8.46 µM]
viability, % of control [6]: 115% [at 8.46 µM]
viability (% of control) [7]: 103% [at 8.46 µM]
viability (% of control) [8]: 111% [at 8.46 µM]
viability (% of control) [9]: 95.8% [at 8.46 µM]

O=C(Nc1ccc(-c2ccnc(Nc3ccc(N4CCOCC4)cc3)n2)cc1)C1CCCN1 (centres undefined)
activation [1]: -5.36%
Potency [2]: inactive
Potency [3]: inactive
Potency [4]: 9.34 µM (active)
Potency [5]: 16.6 µM (active)
Potency [6]: 2.35 µM (active)
Potency [7]: 5.9 µM (active)
Potency [8]: 1660 nM (active)

CC(=O)c1c(O)cc(O[C@@H]2O[C@H](CO)[C@@H](O)[C@H](O)[C@H]2O)cc1O
activation [1]: -8.04%
Potency [2]: inactive
Potency [3]: inactive
Potency [10]: inactive

O=C(Nc1cc(C(F)(F)F)ccc1N1CCCCC1)c1ccncc1
activation [1]: -17.9%
Potency [2]: inactive
Potency [3]: inactive

COc1cc(OC)c(/C=C/S(=O)(=O)Cc2ccc(OC)c(NCC(=O)O)c2)c(OC)c1
activation [1]: 17.9%
Potency [2]: inactive
Potency [3]: inactive
Potency [4]: 0.296 µM (active)
Potency [5]: 0.209 µM (active)
Potency [6]: 0.263 µM (active)
Potency [7]: 0.166 µM (active)
Potency [8]: 263 nM (active)
Potency [9]: 235 nM (active)
Potency [11]: 263 nM (active)

OCc1ccccc1O[C@@H]1O[C@H](CO)[C@@H](O)[C@H](O)[C@H]1O
activation [1]: 2.68%
Potency [2]: inactive
Potency [3]: inactive
viability [4]: 115%
Potency [5]: inactive
Potency [6]: inactive
Potency [7]: inactive
Potency [8]: inactive
Potency [9]: inactive
Potency [11]: inactive

CCC(CC)CC1(C(=O)Nc2ccccc2SC(=O)C(C)C)CCCCC1
activation [1]: 18.8%
Potency [2]: inactive
Potency [3]: inactive
viability [4]: 117%
Potency [5]: inactive
Potency [6]: inactive
Potency [7]: inactive
Potency [8]: inactive
Potency [9]: inactive
Potency [11]: inactive
